Laboratory results reported in the supplement of paper PMC10849652.
About 7,900 targets were measured; listed, in parts, are those with a hit and a random draw of the rest. About 0.6% of all pairs of compound and target were hits.

Legend:
Assay in all cases: log2 fold change, soluble protein after heating vs DMSO (PISA); higher = thermal stabilisation; K562 cells, 10 uM, 30 min; active = over 0.2 and 3.5 SD of the protein, either way, in both replicates (recomputed)
[1] = compound: COC1=CC=C(C=C1)CN2C=CC3=C2C=C(C=C3)C(=O)NO
Procedure, shortened: (§1)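 Soluble protein was defined as the supernatant after 21,000xg for 90 min. It came from K562 cells at 2×10^6 cells/mL given 10 μM compound for 30 min, heated in aliquots for 3 min across 48°C-58°C, pooled, and extracted in PBS with 0.5% NP-40 at 4°C, and was quantified by TMTpro 16plex LC-MS/MS with equalised channel sums. Thermal stability against control samples, from duplicates, is reported as log2 fold change.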

[2] = compound: CON(C)C(=O)N1N=C(c2cc(F)ccc2F)S[C@@]1(CCCN)c1ccccc1 [filanesib]
Procedure, shortened: as §1

[3] = compound: CO[C@H]1C[C@@H]2CC[C@@H](C)[C@@](O)(O2)C(=O)C(=O)N2CCCC[C@H]2C(=O)O[C@H]([C@H](C)C[C@@H]2CC[C@H](n3cnnn3)[C@H](OC)C2)CC(=O)[C@H](C)/C=C(\C)[C@@H](O)[C@@H](OC)C(=O)[C@H](C)C[C@H](C)/C=C/C=C/C=C/1C [zotarolimus]
Procedure, shortened: as §1

[4] = compound: COc1cc(C(=O)O)ccc1NC(=O)[C@@H]1N[C@@H](CC(C)(C)C)[C@](C#N)(c2ccc(Cl)cc2F)[C@H]1c1cccc(Cl)c1F [idasanutlin]
Procedure, shortened: as §1

[5] = compound: COc1cc(Nc2ncc3c(n2)-c2ccc(Cl)cc2C(c2c(F)cccc2OC)=NC3)ccc1C(=O)O [alisertib]
Procedure, shortened: as §1

[6] = compound: COc1cc2nc(-c3cc(F)ccc3O)nc(N[C@@H]3CNC[C@H]3C(C)(C)O)c2cc1OC
Procedure, shortened: as §1

[7] = compound: COc1cc2ncnc(Nc3ccc(F)c(Cl)c3)c2cc1OCCCN1CCOCC1 [gefitinib]
Procedure, shortened: as §1

[8] = compound: COc1cccc2cc(-c3nc([C@H]4CC[C@H](C(=O)O)CC4)n4ncnc(N)c34)[nH]c12
Procedure, shortened: as §1

[9] = compound: CS(=O)(=O)CCNCc1ccc(-c2ccc3ncnc(Nc4ccc(OCc5cccc(F)c5)c(Cl)c4)c3c2)o1 [lapatinib]
Procedure, shortened: as §1

[10] = compound: CS(=O)(=O)N1CCN(Cc2cc3nc(-c4cccc5[nH]ncc45)nc(N4CCOCC4)c3s2)CC1 [pictilisib]
Procedure, shortened: as §1

[11] = compound: CS(=O)(=O)c1ccc(-c2cnc(N)c(C(=O)Nc3ccccc3)n2)cc1
Procedure, shortened: as §1

[12] = compound: C[C@@H](Oc1cc(-c2cnn(C3CCNCC3)c2)cnc1N)c1c(Cl)ccc(F)c1Cl [crizotinib]
Procedure, shortened: as §1

[13] = compound: C[C@@H]1COCCN1C2=NC(=NC(=C2)C3(CC3)S(=O)(=O)C)C4=C5C=CNC5=CC=C4
Procedure, shortened: as §1

[14] = compound: C[C@H](C1=CC=C(C=C1)C(=O)NC2=C3C=CNC3=NC=C2)N
Procedure, shortened: as §1

[15] = compound: C[C@H](Nc1ncnc2nc[nH]c12)c1cc2cccc(Cl)c2c(=O)n1-c1ccccc1 [duvelisib]
Procedure, shortened: as §1

[16] = compound: Cc1cc(Nc2cc(CN3CCOCC3)c3nc(C)c(Cc4ccc(Cl)cc4F)n3n2)n[nH]1 [gandotinib]
Procedure, shortened: as §1

[17] = compound: Cc1cc(Nc2cc(N3CCN(C)CC3)nc(Sc3ccc(NC(=O)C4CC4)cc3)n2)n[nH]1 [tozasertib]
Procedure, shortened: as §1

[18] = compound: Cc1cc(SCc2sc(-c3ccc(C(F)(F)F)cc3)nc2C)ccc1OCC(=O)O
Procedure, shortened: as §1

[19] = compound: Cc1ccc(-n2nc(C(C)(C)C)cc2NC(=O)Nc2ccc(OCCN3CCOCC3)c3ccccc23)cc1 [doramapimod]
Procedure, shortened: as §1

[20] = compound: Cc1ccc(C(=O)N(CCCN)[C@@H](c2nc3cc(Cl)ccc3c(=O)n2Cc2ccccc2)C(C)C)cc1 [ispinesib]
Procedure, shortened: as §1

Measured: log2 fold change

MORC3 (UniProt Q14149)
Chain of UniProt Q14149 (Q14149 whole entry, looked up): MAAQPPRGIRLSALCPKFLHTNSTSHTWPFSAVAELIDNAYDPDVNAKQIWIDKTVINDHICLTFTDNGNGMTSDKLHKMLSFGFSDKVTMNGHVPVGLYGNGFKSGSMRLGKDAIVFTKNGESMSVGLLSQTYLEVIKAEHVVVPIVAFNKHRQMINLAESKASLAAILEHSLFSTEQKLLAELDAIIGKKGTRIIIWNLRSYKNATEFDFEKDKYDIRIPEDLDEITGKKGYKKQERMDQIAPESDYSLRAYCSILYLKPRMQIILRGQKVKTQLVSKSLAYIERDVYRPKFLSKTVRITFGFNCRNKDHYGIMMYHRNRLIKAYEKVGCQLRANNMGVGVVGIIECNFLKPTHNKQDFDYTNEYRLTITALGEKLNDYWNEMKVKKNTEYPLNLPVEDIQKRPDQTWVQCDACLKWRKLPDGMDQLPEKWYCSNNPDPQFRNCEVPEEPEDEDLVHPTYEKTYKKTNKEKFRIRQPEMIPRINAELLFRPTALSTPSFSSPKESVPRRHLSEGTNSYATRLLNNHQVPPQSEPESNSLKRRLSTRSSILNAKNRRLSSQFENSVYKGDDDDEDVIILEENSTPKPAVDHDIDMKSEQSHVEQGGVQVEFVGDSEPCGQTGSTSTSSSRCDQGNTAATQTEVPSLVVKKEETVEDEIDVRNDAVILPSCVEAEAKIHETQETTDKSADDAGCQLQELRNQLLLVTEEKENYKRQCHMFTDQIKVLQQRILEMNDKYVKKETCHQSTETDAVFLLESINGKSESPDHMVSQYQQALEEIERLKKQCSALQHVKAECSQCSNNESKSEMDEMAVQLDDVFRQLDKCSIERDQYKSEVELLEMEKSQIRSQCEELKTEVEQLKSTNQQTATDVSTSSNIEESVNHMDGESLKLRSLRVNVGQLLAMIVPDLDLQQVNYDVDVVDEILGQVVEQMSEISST
inactive: [1] 0.013 | [2] -0.04 | [3] 0.015 | [4] 0.021 | [5] 0.039 | [6] 0.146 | [7] -0.082 | [8] 0 | [9] -0.058 | [10] 0.196 | [11] 0.058 | [12] 0.052 | [13] 0.197 | [14] -0.106 | [15] 0.106 | [16] -0.017 | [17] 0.185 | [18] 0.122 | [19] -0.067 | [20] 0.041

MRPL34 (UniProt Q9BQ48)
inactive: [1] -0.074 | [2] 0.081 | [3] 0.072 | [4] 0.029 | [5] -0.089 | [6] -0.045 | [7] -0.105 | [8] -0.164 | [9] 0.028 | [10] -0.102 | [11] -0.004 | [12] -0.045 | [13] 0.077 | [14] 0.179 | [15] -0.079 | [16] 0.164 | [17] -0.002 | [18] 0.051 | [19] 0.152 | [20] -0.284

NDUFAF6 (UniProt Q330K2)
Chain of UniProt Q330K2 (Q330K2 whole entry, looked up): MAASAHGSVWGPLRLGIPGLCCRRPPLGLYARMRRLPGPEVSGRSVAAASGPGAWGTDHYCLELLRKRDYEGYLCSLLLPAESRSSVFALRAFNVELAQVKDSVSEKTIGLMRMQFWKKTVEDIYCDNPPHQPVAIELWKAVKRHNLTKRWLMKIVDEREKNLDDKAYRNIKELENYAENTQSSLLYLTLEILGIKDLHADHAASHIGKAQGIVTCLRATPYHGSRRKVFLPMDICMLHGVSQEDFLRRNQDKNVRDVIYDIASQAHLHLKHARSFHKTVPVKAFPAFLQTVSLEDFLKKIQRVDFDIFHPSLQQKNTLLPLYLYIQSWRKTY
inactive: [1] 0.183 | [2] -0.177 | [3] -0.006 | [4] 0.03 | [5] -0.199 | [6] -0.165 | [7] -0.018 | [8] 0.061 | [9] -0.007 | [10] 0 | [11] -0.052 | [12] -0.197 | [13] 0.182 | [14] -0.025 | [15] 0.144 | [16] -0.167 | [17] -0.051 | [18] 0.027 | [19] -0.065 | [20] -0.273

NOP53 (UniProt Q9NZM5)
inactive: [1] -0.111 | [2] 0.533 | [3] -0.008 | [4] 0.365 | [5] -0.1 | [6] 0.037 | [7] -0.127 | [8] -0.207 | [9] 0.163 | [10] -0.335 | [11] -0.116 | [12] 0.029 | [13] -0.019 | [14] 0.638 | [15] -0.335 | [16] 0.377 | [17] 0.147 | [18] -0.027 | [19] 0.277 | [20] 0.015

NELFA (UniProt Q9H3P2)
inactive: [1] 0.031 | [2] 0.035 | [3] -0.084 | [4] -0.117 | [5] 0.092 | [6] 0.105 | [7] 0.36 | [8] 0.017 | [9] -0.079 | [10] 0.076 | [11] -0.01 | [12] 0.082 | [13] 0.198 | [14] -0.011 | [15] 0.118 | [16] 0.004 | [17] 0.142 | [18] 0.234 | [19] -0.014 | [20] -0.068

NUDT16 (UniProt Q96DE0)
Chain of UniProt Q96DE0 (Q96DE0 whole entry, looked up): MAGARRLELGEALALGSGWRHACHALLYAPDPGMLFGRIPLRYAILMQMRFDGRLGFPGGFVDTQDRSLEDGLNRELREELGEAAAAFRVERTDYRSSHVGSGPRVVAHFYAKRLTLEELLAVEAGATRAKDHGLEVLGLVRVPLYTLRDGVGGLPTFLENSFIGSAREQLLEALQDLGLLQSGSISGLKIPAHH
inactive: [1] -0.033 | [2] -0.018 | [3] 0.1 | [4] -0.01 | [5] -0.168 | [6] 0.025 | [7] 0.005 | [8] 0.112 | [9] 0.054 | [10] 0.045 | [11] 0.054 | [12] 0.052 | [13] 0.042 | [14] -0.169 | [15] 0.045 | [16] 0.063 | [17] -0.011 | [18] 0 | [19] -0.034 | [20] 0.067

MMS19 isoform 8 (UniProt Q96T76)
Chain of UniProt Q96T76 (Q96T76 whole entry, looked up): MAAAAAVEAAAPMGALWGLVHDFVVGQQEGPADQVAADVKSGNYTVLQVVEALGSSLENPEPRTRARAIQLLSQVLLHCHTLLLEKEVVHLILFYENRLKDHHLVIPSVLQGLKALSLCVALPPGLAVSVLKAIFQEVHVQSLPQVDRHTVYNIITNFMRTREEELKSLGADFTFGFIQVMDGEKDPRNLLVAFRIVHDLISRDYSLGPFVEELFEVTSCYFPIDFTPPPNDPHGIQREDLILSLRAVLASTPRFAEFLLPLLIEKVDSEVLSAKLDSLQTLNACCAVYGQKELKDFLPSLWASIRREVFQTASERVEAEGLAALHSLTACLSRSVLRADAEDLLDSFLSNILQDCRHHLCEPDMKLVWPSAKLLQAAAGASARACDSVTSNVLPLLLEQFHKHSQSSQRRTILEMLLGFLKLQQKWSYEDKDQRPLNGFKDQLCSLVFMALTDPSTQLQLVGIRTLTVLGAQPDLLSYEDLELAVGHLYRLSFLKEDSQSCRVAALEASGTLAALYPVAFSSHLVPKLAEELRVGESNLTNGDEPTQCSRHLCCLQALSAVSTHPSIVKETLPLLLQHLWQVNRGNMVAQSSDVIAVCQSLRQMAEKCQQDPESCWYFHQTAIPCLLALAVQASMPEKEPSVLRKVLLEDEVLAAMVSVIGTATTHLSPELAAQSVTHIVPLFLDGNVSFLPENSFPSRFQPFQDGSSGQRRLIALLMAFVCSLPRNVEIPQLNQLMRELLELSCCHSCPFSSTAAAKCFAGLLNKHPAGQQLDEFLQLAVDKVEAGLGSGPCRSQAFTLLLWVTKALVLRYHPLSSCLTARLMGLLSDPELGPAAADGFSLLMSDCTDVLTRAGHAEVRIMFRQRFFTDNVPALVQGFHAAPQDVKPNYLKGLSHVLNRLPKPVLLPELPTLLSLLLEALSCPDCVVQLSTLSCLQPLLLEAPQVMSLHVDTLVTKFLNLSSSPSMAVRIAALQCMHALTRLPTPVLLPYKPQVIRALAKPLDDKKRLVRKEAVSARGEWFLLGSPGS
inactive: [1] -0.094 | [2] -0.036 | [3] 0.037 | [4] -0.014 | [5] -0.019 | [6] 0.06 | [7] 0.026 | [8] 0.019 | [9] -0.021 | [10] -0.008 | [11] 0.002 | [12] -0.156 | [13] 0.023 | [14] 0.053 | [15] 0.044 | [16] -0.129 | [17] 0.051 | [18] 0.103 | [19] 0.033 | [20] -0.035

NEK3 (UniProt P51956)
Chain of UniProt P51956 (P51956 whole entry, looked up): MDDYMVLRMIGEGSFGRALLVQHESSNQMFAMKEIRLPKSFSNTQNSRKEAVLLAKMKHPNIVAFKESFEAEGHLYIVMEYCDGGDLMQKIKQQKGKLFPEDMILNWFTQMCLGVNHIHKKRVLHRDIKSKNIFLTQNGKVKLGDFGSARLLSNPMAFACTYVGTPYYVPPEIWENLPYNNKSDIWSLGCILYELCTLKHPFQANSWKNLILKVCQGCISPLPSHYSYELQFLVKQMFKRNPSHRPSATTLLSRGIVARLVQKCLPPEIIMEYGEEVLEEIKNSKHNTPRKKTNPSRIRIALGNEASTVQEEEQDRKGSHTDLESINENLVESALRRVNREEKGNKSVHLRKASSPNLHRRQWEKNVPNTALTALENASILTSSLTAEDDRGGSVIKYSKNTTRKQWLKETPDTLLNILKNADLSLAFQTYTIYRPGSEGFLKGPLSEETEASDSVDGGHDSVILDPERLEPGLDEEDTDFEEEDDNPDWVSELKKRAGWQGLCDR
inactive: [1] 0.058 | [2] -0.297 | [3] 0.217 | [4] 0.116 | [5] 0.074 | [6] 0.07 | [7] 0.086 | [8] -0.196 | [9] 0.061 | [10] 0.161 | [11] -0.086 | [12] 0.08 | [13] 0.19 | [14] -0.19 | [15] -0.032 | [16] 0.103 | [17] 0.083 | [18] 0.05 | [19] -0.014 | [20] -0.006

MRPS31 (UniProt Q92665)
active: [20] -0.28
inactive: [1] 0.016 | [2] 0.029 | [3] 0.03 | [4] -0.202 | [5] -0.008 | [6] -0.025 | [7] -0.077 | [8] -0.016 | [9] 0.054 | [10] -0.005 | [11] 0.063 | [12] 0.024 | [13] 0.027 | [14] 0.199 | [15] 0.005 | [16] 0.121 | [17] -0.015 | [18] 0.073 | [19] 0

OTULIN (UniProt Q96BN8)
Chain of UniProt Q96BN8 (Q96BN8 whole entry, looked up): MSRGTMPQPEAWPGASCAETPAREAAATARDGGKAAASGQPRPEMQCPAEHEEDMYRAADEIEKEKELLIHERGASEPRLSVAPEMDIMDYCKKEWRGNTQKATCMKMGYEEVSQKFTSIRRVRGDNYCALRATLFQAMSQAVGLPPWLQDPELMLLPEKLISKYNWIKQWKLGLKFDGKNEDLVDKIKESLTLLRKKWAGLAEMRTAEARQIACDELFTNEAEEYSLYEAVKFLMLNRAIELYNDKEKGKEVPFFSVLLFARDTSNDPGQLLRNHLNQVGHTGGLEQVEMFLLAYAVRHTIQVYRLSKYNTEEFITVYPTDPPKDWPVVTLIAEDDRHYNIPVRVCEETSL
inactive: [1] 0.022 | [2] -0.044 | [3] -0.024 | [4] -0.005 | [5] 0.086 | [6] 0.014 | [7] 0 | [8] -0.045 | [9] 0.048 | [10] 0.023 | [11] -0.099 | [12] -0.079 | [13] 0.04 | [14] 0.036 | [15] -0.027 | [16] -0.088 | [17] 0.098 | [18] 0.073 | [19] -0.095 | [20] -0.208

NEDD4L (UniProt Q96PU5)
Chain of UniProt Q96PU5 (Q96PU5 whole entry, looked up): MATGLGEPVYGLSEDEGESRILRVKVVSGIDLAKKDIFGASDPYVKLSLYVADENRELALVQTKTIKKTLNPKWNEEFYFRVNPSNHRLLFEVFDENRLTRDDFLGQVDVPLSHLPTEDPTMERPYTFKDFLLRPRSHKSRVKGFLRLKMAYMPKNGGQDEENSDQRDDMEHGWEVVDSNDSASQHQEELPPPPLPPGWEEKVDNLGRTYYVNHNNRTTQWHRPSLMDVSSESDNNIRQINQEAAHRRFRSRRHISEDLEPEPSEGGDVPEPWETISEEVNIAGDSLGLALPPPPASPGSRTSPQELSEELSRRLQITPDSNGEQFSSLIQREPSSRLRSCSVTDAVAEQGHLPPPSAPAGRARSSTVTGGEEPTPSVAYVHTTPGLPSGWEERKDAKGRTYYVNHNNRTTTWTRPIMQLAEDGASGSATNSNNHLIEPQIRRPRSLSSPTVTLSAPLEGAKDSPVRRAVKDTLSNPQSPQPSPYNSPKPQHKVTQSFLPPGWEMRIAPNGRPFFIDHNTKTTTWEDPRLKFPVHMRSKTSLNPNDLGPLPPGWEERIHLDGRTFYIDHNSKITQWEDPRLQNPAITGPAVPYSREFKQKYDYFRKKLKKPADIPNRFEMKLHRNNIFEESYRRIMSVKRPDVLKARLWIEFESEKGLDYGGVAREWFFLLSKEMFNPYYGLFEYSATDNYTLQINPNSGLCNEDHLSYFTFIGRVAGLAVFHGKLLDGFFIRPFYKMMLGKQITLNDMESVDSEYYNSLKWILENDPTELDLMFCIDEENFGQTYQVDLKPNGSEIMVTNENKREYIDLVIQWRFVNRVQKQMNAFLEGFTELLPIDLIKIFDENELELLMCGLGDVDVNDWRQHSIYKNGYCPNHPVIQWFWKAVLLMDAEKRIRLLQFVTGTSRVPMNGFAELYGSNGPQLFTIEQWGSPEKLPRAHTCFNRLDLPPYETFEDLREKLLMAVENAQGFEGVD
inactive: [1] -0.027 | [2] 0.095 | [3] 0.032 | [4] -0.018 | [5] -0.114 | [6] 0.086 | [7] -0.031 | [8] 0.027 | [9] -0.025 | [10] -0.035 | [11] 0.015 | [12] -0.005 | [13] -0.071 | [14] -0.105 | [15] 0 | [16] 0.015 | [17] 0.088 | [18] 0.083 | [19] 0.026 | [20] -0.037

MTOR (UniProt P42345)
active: [3] -0.308
inactive: [1] 0.002 | [2] -0.112 | [4] -0.09 | [5] -0.017 | [6] -0.012 | [7] -0.018 | [8] -0.019 | [9] 0.014 | [10] 0.019 | [11] 0.003 | [12] -0.23 | [13] 0.08 | [14] 0.06 | [15] 0.025 | [16] -0.138 | [17] 0.044 | [18] 0.024 | [19] 0.001 | [20] -0.184

NQO1 (UniProt P15559)
Chain of UniProt P15559 (P15559 whole entry, looked up): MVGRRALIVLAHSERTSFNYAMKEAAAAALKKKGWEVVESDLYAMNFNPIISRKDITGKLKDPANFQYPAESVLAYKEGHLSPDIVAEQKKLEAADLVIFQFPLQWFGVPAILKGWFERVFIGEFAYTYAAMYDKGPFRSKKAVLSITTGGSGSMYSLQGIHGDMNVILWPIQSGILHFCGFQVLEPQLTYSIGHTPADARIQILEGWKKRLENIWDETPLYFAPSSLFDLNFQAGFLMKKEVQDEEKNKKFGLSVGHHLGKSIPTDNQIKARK
inactive: [1] 0.062 | [2] -0.053 | [3] 0.069 | [4] -0.085 | [5] -0.094 | [6] 0.011 | [7] -0.006 | [8] 0.001 | [9] -0.017 | [10] -0.006 | [11] 0.055 | [12] -0.004 | [13] 0.069 | [14] -0.06 | [15] 0.165 | [16] -0.062 | [17] 0.011 | [18] 0.152 | [19] -0.008 | [20] 0.05

NDUFA6 (UniProt P56556)
Chain of UniProt P56556 (P56556 whole entry, looked up): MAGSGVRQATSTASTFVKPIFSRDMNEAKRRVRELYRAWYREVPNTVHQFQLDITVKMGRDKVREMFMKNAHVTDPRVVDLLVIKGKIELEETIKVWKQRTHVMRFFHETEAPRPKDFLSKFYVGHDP
inactive: [1] 0.097 | [2] -0.035 | [3] 0.05 | [5] 0.044 | [6] 0.048 | [7] -0.004 | [8] 0.068 | [9] 0.097 | [10] 0.087 | [11] 0.012 | [12] -0.044 | [13] 0.172 | [14] -0.078 | [15] 0.017 | [16] -0.22 | [17] -0.009 | [18] 0.098 | [19] -0.004 | [20] 0
active: [4] -0.383

MRPS25 (UniProt P82663)
inactive: [1] 0.066 | [2] 0.029 | [3] 0.053 | [4] -0.185 | [5] -0.038 | [6] -0.055 | [7] 0.058 | [8] -0.046 | [9] 0.08 | [10] 0.063 | [11] -0.018 | [12] -0.082 | [13] -0.103 | [14] 0.165 | [15] 0.009 | [16] -0.109 | [17] 0.017 | [18] 0.121 | [19] -0.083
active: [20] -0.438

NEU1 (UniProt Q99519)
inactive: [1] 0.153 | [2] -0.107 | [3] 0.001 | [4] 0.015 | [5] -0.123 | [6] -0.05 | [7] -0.091 | [8] -0.073 | [9] -0.015 | [10] -0.113 | [11] -0.005 | [13] -0.15 | [14] 0.029 | [15] 0.06 | [16] -0.056 | [17] -0.015 | [18] -0.008 | [19] 0.155
active: [12] -0.365 | [20] -0.319
